The campaign covered roughly 3,400 compounds. About 840 (25%) were called active. Not shown: some 11% with an inconclusive outcome. A selection follows. Measured potencies and affinities stand elsewhere. Values without a mark were called inactive.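 How the source made its calls: active means fitted half-maximal concentration of signal decrease at or below twice the sample's top tested concentration; inconclusive means flat curve between -70 and -30 percent, or poor fit; inactive means flat within 30 percent, signal rise, or potency above limit.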
Test: inhibitors of Toxoplasma growth in IFN-γ-primed HeLa – cell-based, ME49Luc, luciferase, 72 h, dose response (AID 1259418)
Conditions: T. gondii ME49Luc in IFN-y HeLa, hits give low values, -100% = high-dose IFN-γ control wells; at 19.5 µM unless noted

Row | SMILES | max activity
1 | Cc1ccc(C(=O)Nc2c(C(=O)N3CCN(c4ccccn4)CC3)[nH]c3ccc(C)cc23)cc1 | 31.1% [at 0.68 µM]
2 | Cc1ccc2c(c1C)-n1cccc1C1(CCN(C(=O)c3ccccc3C(F)(F)F)CC1)N2 | -6.6% [at 5 µM]
3 | COc1ccc2c(c1)NC1(CCN(C(=O)c3cc(OC)c(OC)c(OC)c3)CC1)c1cccn1-2 | 9.35% [at 0.35 µM]
4 | COc1ccc(OCC(=O)N2CCC3(CC2)Nc2cc(F)ccc2-n2cccc23)cc1 | 4.86% [at 10 µM]
5 | COc1cc(OC)cc(C(=O)N2CCC3(CC2)Nc2cc(F)ccc2-n2cccc23)c1 | 10.1%
6 | COc1ccc2c(c1)NC1(CCN(C(=O)COc3cccc(C)c3)CC1)c1cccn1-2 | -5.04% [at 0.16 µM]
7 | COc1ccc(-c2nc(Nc3ccc(F)cc3Cl)c3ccccc3n2)cc1 | 8.01%
8 | Cc1oc(-c2ccccc2)nc1Cn1nnc(-c2nc(-c3ccc(Cl)cc3)no2)c1C | 11.1%
9 | N#CCSC1=Nc2ccccc2C2=NC(CC(=O)NC3CCCCC3)C(=O)N12 (stereo not given) | 23.6% [at 10 µM]
10 | COCC1CN(C(=O)c2cc(C)on2)Cc2c1cnn2CC1CC1 (stereo not given) | 27.1%
11 | CC(=O)N1Cc2ncn(CC3CC3)c2C(COCC2CCOCC2)C1 (stereo not given) | 8.65%
12 | CCOc1ccccc1C(=O)N1CCC2(CC1)Nc1ccc(C)c(C)c1-n1cccc12 | -6.2% [at 2.6 µM]
13 | COc1ccc(S(=O)(=O)N(Cc2nc(-c3cccc(Cl)c3)oc2C)c2ccccc2OC)cc1 | -7.97% [at 5 µM]
14 | COc1ccccc1N(Cc1nc(-c2ccccc2)oc1C)S(=O)(=O)c1ccccc1 | -5.89% [at 0.35 µM]
15 | CCOc1ccc(NC(=O)Nc2ccc(-c3nc(-c4ccc(C)cc4)co3)cc2)cc1 | 62.7%
16 | N#CCSC1=Nc2ccccc2C2=NC(CCC(=O)NCc3ccc4c(c3)OCO4)C(=O)N12 (stereo not given) | 17.8%
17 | CCc1c(C)sc2c1CCN(Cc1nc(-c3cc(C)ccc3C)oc1C)C2c1ccccc1 (stereo not given) | 12.6% [at 5 µM]
18 | CN1CCN(C(=O)Cc2ccsc2)Cc2cccnc21 | 40%
19 | Cc1ccnc(Nc2nc(C)c(C(=O)N3CCC(C(N)=O)(N4CCCCC4)CC3)s2)c1 | -7.52% [at 0.35 µM]
20 | COc1ccc(-c2nc(Nc3cc(OC)ccc3OC)c3ccccc3n2)cc1 | -18.7% [at 5 µM]

Row | SMILES | max activity
21 | COc1ccc(-c2nc(Nc3ccc(CN4CCCCC4)cc3)c3ccccc3n2)cc1 | 10.9% [at 10 µM]
22 | COc1ccc(Nc2nc(-c3ccc(OC)cc3)nc3ccccc23)cc1 | 12.9%
23 | COc1ccc(-c2nc(Nc3ccccc3OC)c3ccccc3n2)cc1 | 20%
24 | Clc1ccccc1-c1nc(NCCCc2ccccc2)c2ccccc2n1 | -24.4% [at 10 µM]
25 | CCN(CCNc1nc(-c2ccccc2Cl)nc2ccccc12)c1cccc(C)c1 | 12.3%
26 | CCc1ccc(Nc2nc(-c3ccc(OC)cc3)nc3ccccc23)cc1 | -16.2% [at 0.35 µM]
27 | COc1ccc(-c2nc(Nc3ccccc3)c3ccccc3n2)cc1 | 6.36% [at 10 µM]
28 | Cc1ccccc1CC(=O)N1CCC2(CC1)Nc1cc(F)ccc1-n1cccc12 | 10.3% [at 0.68 µM]
29 | CCOC(=O)c1cccc(NC(=O)Nc2ccc(-c3nc(-c4ccc(C)cc4C)co3)cc2)c1 | -3.92% [at 1.35 µM]
30 | CCOc1ccc(-c2nc(CN3CCN(C(=O)Nc4cccc(C)c4C)CC3)c(C)o2)cc1 | -7.65% [at 0.68 µM]
31 | O=C(CC1Nc2c3ccccc3nc(=S)n2C1=O)NCCc1ccccc1 (stereo not given) | -10.8% [at 0.68 µM]
32 | Cc1ccc(C)c(-c2coc(-c3ccc(NC(=O)NCc4cccc(F)c4)cc3)n2)c1 | 9.05%
33 | Cc1oc(-c2cccc(Cl)c2)nc1CSc1nc2c(c(=O)[nH]1)CN(C(C)C)CC2 | 17.7% [at 0.68 µM]
34 | COc1ccc(-c2nc(Nc3ccc(F)cc3)c3ccccc3n2)cc1 | -11.2% [at 2.6 µM]
35 | CCOc1ccc(Nc2nc(-c3ccc(OC)cc3)nc3ccccc23)cc1 | 9.36%
36 | COc1ccc(-c2nc(Nc3ccc(C)c(Cl)c3)c3ccccc3n2)cc1 | 13% [at 0.35 µM]
37 | COc1ccc(-c2nc(Nc3ccc(Cl)cc3)c3ccccc3n2)cc1 | 10.4% [at 0.35 µM]
38 | O=C(Cc1cccc(F)c1)N1CCC2(CC1)Nc1cc(F)ccc1-n1cccc12 | -7.02% [at 2.6 µM]
39 | CCOc1ccccc1CNc1nc(-c2ccc(Cl)cc2)nc2ccccc12 | 22.2%
40 | COc1ccccc1NC(=O)Nc1ccc(-c2nc(-c3ccccc3)co2)cc1 | 62.5% [at 10 µM]

Source: PubChem BioAssay AID1259418 (Broad Institute, 2018)
